Compound activity from PubChem.
This excerpt belongs to a sample that is enriched for hits.
TTR transcr act = TTR transcription activation, primary screen; activation, % at 16.7 µM; SH-SY5Y TTR promoter Gaussia luciferase, luminescence; 100% = recombinant luciferase protein wells; 1.3% of 92,000 active;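 active = activation above the mean of all tested compounds plus 3 SD, cut at about 9.5% in these data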;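 note: cells exposed to compounds for one day before reading; 0% = median of all test compound wells on the plate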
TTR inh HuH7 = HuH7 TTR transcription inhibition, counter-screen | shares compounds with TTR transcr act | HuH7 TTR promoter-Gaussia luciferase reporter, luminescence | inhibition, % at 16.7 µM | 4% of 1,100 active | AID 1117279;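 active = average inhibition above the solvent-only control wells' mean plus 3 SD, cut at about 15% in these data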;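 note: 0% = cells with DMSO only and 100% = cells with inhibitor control FD; inhibitors lower well luminescence so higher value means more inhibition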
TTR up confirm = confirmation of human transthyretin transcription activators; AID 1117280; 1,100 tested, under 10 active; activation, % at 16.7 µM; SHSY5Y TTR promoter Gaussia luciferase, luminescence; 100% = purified Lucia enzyme wells, no cells; shares compounds with TTR transcr act;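 active = mean activation above a set limit taken from the earlier primary screen, cut at about 11% in these data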;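 note: 0% = DMSO-treated cells and 100% = recombinant Lucia luciferase without cells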
Numbers without * were called inactive.

SMILES	TTR transcr act	others
CCN(CC)S(=O)(=O)c1cc(NS(=O)(=O)c2cccc(Cl)c2Cl)ccc1C	-2
O=C(NNC(=O)C1CCCCC1)c1cnccn1	12*	TTR inh HuH7=-9;TTR up confirm=0
CCOC(=O)C1=C(c2ccccc2)OC(N)=C(C#N)C1C1CCCCC1 (centres undefined)	-2
CCn1c(C)nc2cc(S(=O)(=O)N3CCCC3)ccc21	0
COc1ccc(CNC(=O)CN2C(=O)COc3ccc(S(=O)(=O)N4CCCC4)cc32)cc1	0
COc1ccc(C(=O)O/N=C(\N)Cc2cccs2)cc1OC	3
O=C(COCc1nc2ccccc2c(=O)[nH]1)NCC1CCCCC1	13*	TTR inh HuH7=-15;TTR up confirm=0
C=CCN(C(=O)[C@@H](C)[C@@H](O)c1ccc(Cl)cc1)c1ccccc1	0
COc1ccc(NC(=O)c2ccccc2SC)cc1OC	12*	TTR inh HuH7=-7;TTR up confirm=0
CCOC(=O)[C@]12CCCC=C1N(Cc1ccc(OC)cc1)C(=O)[C@@H]2CC(=O)NCc1ccc(OC)c(OC)c1	-1
CCCc1cc(=O)c2ccc(OCC(C)=O)cc2o1	0
CCOC(=O)c1ccc(NC(=S)N2CCN(C)CC2)cc1	0
C[C@H]1C(c2ccccc2F)O[C@]2(C[C@H](O)c3ccccc3O2)C[C@@H]1O (some centres undefined)	3
COc1ccc(C(=O)Nc2cc(C(=O)O)cc(C(=O)O)c2)cc1Cl	0
C#CCOCCOCCOCCNc1nc(N2CCOCC2)nc(N2CCN(C(=O)[C@H](CCCCN)n3cc([C@@H](N)CO)nn3)CC2)n1	2
COc1ccc(/C=C/C(=O)C2CC2)cc1Cn1nc(C)c([N+](=O)[O-])c1C	-1
COP(=O)(CC(=O)O)C(CC(C)C)NC(=O)OCc1ccccc1 (centres undefined)	0
CCCC1CCC2(CCCN2CCOC(=S)Nc2ccccc2Br)CC1 (centres undefined)	7
COc1ccccc1NC(=S)OCCN1CCCC12CCC(c1ccccc1)CC2 (centres undefined)	1
COc1ccc(Nc2nc(Cl)nc(Nc3ccc(OC)cc3)n2)cc1	-2
O=C(NC1CCCCN(Cc2ccc(Cl)cc2)C1=O)C1C2CC3CC(C2)CC1C3 (centres undefined)	-1
CC(CCN1C(N(C)C)=NC[C@@H]1C)c1ccccc1 (some centres undefined)	1
C[C@H]1[C@H](N)CC[C@@]23CCCN2C(=O)CCC[C@@H]13	0
CC(c1cccnc1)N(C(=O)Nc1ccccc1)C1CCCCC1 (centres undefined)	1
O=C(NCc1ccccc1Br)c1ccco1	4
SMILES	TTR transcr act	others
O=C1OCc2ccc(NC(=O)c3c(F)cccc3Cl)cc21	0
CN(Cc1ccccc1)C(=O)OCc1cn(Cc2cccc(Cl)c2)nn1	-2
Cc1nn(C(C)C)c(C)c1CN1CCCC(C(=O)c2cccc(OC(C)C)c2)C1 (centres undefined)	3
Cc1ccccc1C(=O)N1CCC[C@H]1C(=O)N1CCC[C@H]1C(=O)NCc1ccccn1	14*	TTR inh HuH7=-5;TTR up confirm=-1
Cc1ccccc1Cn1cc(COC(=O)N(C)Cc2ccccc2)nn1	12*	TTR inh HuH7=18*;TTR up confirm=-1
CCn1c(SCC(=O)Nc2cccc(OC)c2)nnc1-c1ccc(Cl)cc1	1
C[C@H](CO)N1C[C@H](C)[C@H](CN(C)Cc2ccc(Oc3ccccc3)cc2)Oc2cc(Br)ccc2S1(=O)=O	13*	TTR inh HuH7=-7;TTR up confirm=-1
c1nc(NCC2CCCCO2)c2cc(-c3ccc4c(c3)OCO4)ccc2n1 (centres undefined)	-1
CC(C)[C@H](NC(=O)c1ccco1)C(=O)OCC(=O)Nc1cccc(F)c1	0
CCCCc1ccc2nc(NC(=O)c3cccs3)sc2c1	1
COc1ccc(-n2cc(-c3ccc(OC(F)F)cc3)[n+]3c2CCCCC3)cc1	-1
C[C@@H](N)C(=O)Nc1ccc(Cl)cc1C(=O)c1ccc[nH]1	0
Cc1sccc1/C=N/NC(=O)c1cccc2ccccc12	-2
Cc1cc(NS(=O)(=O)c2ccc3c(c2)CCC(=O)N3)ccc1Cl	1
O=C(CSc1nnc(NC(=O)c2ccco2)s1)NCc1ccc2c(c1)OCO2	21*	TTR inh HuH7=-7;TTR up confirm=1
Cc1ccc(S(=O)(=O)NNC(=O)C2CCN(S(=O)(=O)c3ccc(C)cc3)CC2)cc1	-1
